# Laboratory results taken from PubChem BioAssay (Tox21).
# A number with no mark means an inactive call. Results filed as inconclusive are left out. A call without a number means that no potency is given here. Calls of active or inactive are those of the source. Calls come from the whole dose curve; as a rule, active = well fitted curve in the direction sought with a large enough effect in the repeat runs; inconclusive = weak or mixed curves; inactive = no such curve, though single readings can be large; an effect the other way counts as inactive or inconclusive.
# What was measured:
# [1] = Human pregnane X receptor (PXR) small molecule agonists, qHTS cell viability counter screen (AID 1346977); note: nearly all actives have a fitted effect of over 50% in size
# Summary of the method: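 Tox21 qHTS format; PXR-Luc HepG2, 2,000/well, charcoal-stripped FBS 5%. Cpd exposure 24hr. Read: CellTiter-Fluor fluorescence, multiplexed with luciferase.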
# [2] = Caspase-3/7 induction in HepG2 cells by small molecules, qHTS assay (AID 1346978); note: nearly all actives have a fitted effect of over 15% in size
# Summary of the method: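 Wild-type HepG2 cells (2,000/well) were settled 5 h at 37 C, 5% CO2, then exposed to compounds in DMSO for 17 h. Caspase-3/7 activity was read by luminescence 30 min after adding Caspase-Glo 3/7 reagent at room temperature.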
# [3] = Caspase-3/7 induction in CHO-K1 cells by small molecules, qHTS cell viability counter screen (AID 1346979); note: nearly all actives have a fitted effect of over 35% in size; note: potency is the fitted concentration of half-maximal effect
# Summary of the method: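 CellTiter-Fluor viability check, qHTS format: wild-type CHO-K1, 16hr compound treatment, 1hr reagent incubation, fluorescence read.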
# [4] = Caspase-3/7 induction in CHO-K1 cells by small molecules, qHTS assay (AID 1346980); note: nearly all actives have a fitted effect of over 15% in size
# Summary of the method: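 Wild-type cells were seeded at 1,500 per well and settled 5 hr at 37 C, 5% CO2, then exposed to DMSO-dissolved compounds for 17 hr. Caspase-Glo 3/7 reagent was added, and luminescence was read after 30min at room temperature.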
# [5] = Caspase-3/7 induction in HepG2 cells by small molecules, qHTS cell viability counter screen (AID 1346981); note: series mostly up to about 92 µM; nearly all actives have a fitted effect of over 30% in size
# Summary of the method: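 After a 5-hr attachment period at 37 C and 5% CO2, wild-type HepG2 cells received compounds in DMSO. Sixteen hours later CellTiter-Fluor was dispensed and the fluorescent signal quantified after a further hour.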
# [6] = molecular target: Nuclear receptor subfamily 1 group I member 2 (Rattus norvegicus) (UniProt Q9R1A7); experiment: Rat pregnane X receptor (rPXR) activation by small molecules, qHTS assay (AID 1346983); details: rPXR luciferase reporter cells, One-Glo luminescence, 24 h; max activation: hits give high values; note: nearly all actives have a fitted effect of over 20% in size
# Summary of the method: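 Cell-based rPXR luciferase reporter assay, 2,000 cells per well, rested 5hr at 37 C before compound addition in DMSO, then 24 hr at 37 C. One-Glo reagent was added and luminescence read after 30 min at room temperature.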
# [7] = molecular target: Voltage-gated inwardly rectifying potassium channel KCNH2 (Homo sapiens) (UniProt Q12809); experiment: Human Ether-a-go-go-Related Gene (hERG) channel small molecule antagonists: fluorescence cell-based qHTS assay (AID 1671200);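 note: hERG-expressing U2OS cells given a thallium stimulus after FluxOR II dye loading; series mostly up to about 77 µM; nearly all actives have a fitted effect of over 50% in size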
# Summary of the method: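 Kinetic two-minute fluorescence traces, sampled at 1 s, were collected following thallium stimulus of U2OS cells (1000 per well) that had been cultured overnight at 37 C and loaded with FluxOR II.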
# [8] = molecular target: Nuclear receptor subfamily 1 group I member 2 (Homo sapiens) (UniProt O75469); experiment: Human pregnane X receptor (PXR) small molecule agonists, qHTS assay (AID 1346982); note: nearly all actives have a fitted effect of over 35% in size; note: potency is the fitted concentration of half-maximal effect
# Summary of the method: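 Tox21 qHTS; PXR-Luc HepG2; compounds pinned from DMSO; 24 hr, 37 C; ONE-Glo luciferase detection, 30 min room temperature.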
# [9] = molecular target: Nuclear receptor subfamily 1 group I member 2 (Homo sapiens) (UniProt O75469); experiment: CYP3A4 induction through human pregnane X receptor (PXR) by small molecules, qHTS assay (AID 1346984); note: nearly all actives have a fitted effect of over 40% in size
# Summary of the method: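 Cells (DPX-2; HepG2 with PXR element plus CYP3A4-promoter luciferase) settled 5hr, then were treated 24hr at 37C. A 3hr, 3uM-final Luciferin-IPA step preceded luminescence measurement with One-Glo.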
# [10] = molecular target: Cytochrome P450 2C19 (Homo sapiens) (UniProt P33261); experiment: Cytochrome P450 Family 2 Subfamily C Member 19 (CYP2C19) small molecule antagonists: luciferase reporter qHTS assay (AID 1671197); note: nearly all actives have a fitted effect of over 65% in size; note: potency is the fitted concentration of half-maximal effect
# Summary of the method: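 Inhibition of CYP2C19 was scored from loss of luminescence in a P450-Glo proluciferin substrate assay, NADPH-started and run 1 h at 37C, with ketoconazole as positive control.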
# [11] = molecular target: Cytochrome P450 1A2 (Homo sapiens) (UniProt P05177); experiment: Cytochrome P450 Family 1 Subfamily A Member 2 (CYP1A2) small molecule antagonists: luciferase reporter qHTS assay (AID 1671199); note: nearly all actives have a fitted effect of over 50% in size; note: potency is the fitted concentration of half-maximal effect
# Summary of the method: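 Room-temperature CYP1A2 reaction with proluciferin substrate: compounds added from DMSO, 10 min preincubation, NADPH regeneration for 1 h. Luciferin detection reagent then added; luminescence recorded as RLU.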
# [12] = molecular target: Cytochrome P450 3A4 (Homo sapiens) (UniProt P08684); experiment: Cytochrome P450 Family 3 Subfamily A Member 4 (CYP3A4) small molecule antagonists: luciferase reporter qHTS assay (AID 1671201); note: series mostly up to about 120 µM; nearly all actives have a fitted effect of over 50% in size
# Summary of the method: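 Proluciferin-to-luciferin conversion by CYP3A4, NADPH-regenerated, 1 h RT; luminescence read as RLU. Ketoconazole as control.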
# [13] = molecular target: Cytochrome P450 2C9 (Homo sapiens) (UniProt P11712); experiment: Cytochrome P450 Family 2 Subfamily C Member 9 (CYP2C9) small molecule antagonists: luciferase reporter qHTS assay (AID 1671198); note: nearly all actives have a fitted effect of over 50% in size; note: potency is the fitted concentration of half-maximal effect
# Summary of the method: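 CYP2C9 activity was measured with a P450-Glo proluciferin substrate. Enzyme–substrate mix was held with compound for 10 min at room temperature, then NADPH regeneration solution was added for 1 h at 37C. Luciferin product was read as luminescence.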
# [14] = molecular target: Cytochrome P450 2D6 (Homo sapiens) (UniProt P10635); experiment: Cytochrome P450 Family 2 Subfamily D Member 6 (CYP2D6) small molecule antagonists: luciferase reporter qHTS assay (AID 1671196); note: nearly all actives have a fitted effect of over 50% in size; note: potency is the fitted concentration of half-maximal effect
# Summary of the method: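 Room-temperature luminescent CYP2D6 activity assay: compound preincubated 10 min with enzyme–substrate mix, NADPH-initiated reaction 1 h, detection reagent 20 min before reading.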
# [15] = molecular target: Nuclear receptor subfamily 1 group I member 2 (Homo sapiens) (UniProt O75469); experiment: Human pregnane X receptor (PXR) activation by small molecules, qHTS assay (AID 1346985); note: nearly all actives have a fitted effect of over 40% in size
# Summary of the method: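 DPX-2 cells (HepG2 co-transfected with a PXR response element and a CYP3A4-promoter luciferase construct) were seeded at 2,000 per well, rested 5 hr at 37C, then exposed to DMSO-dissolved compounds for 24 hr. Activation was read as luciferase luminescence.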
# Chain of Cytochrome P450 2D6 (Homo sapiens) (P10635 whole entry, looked up): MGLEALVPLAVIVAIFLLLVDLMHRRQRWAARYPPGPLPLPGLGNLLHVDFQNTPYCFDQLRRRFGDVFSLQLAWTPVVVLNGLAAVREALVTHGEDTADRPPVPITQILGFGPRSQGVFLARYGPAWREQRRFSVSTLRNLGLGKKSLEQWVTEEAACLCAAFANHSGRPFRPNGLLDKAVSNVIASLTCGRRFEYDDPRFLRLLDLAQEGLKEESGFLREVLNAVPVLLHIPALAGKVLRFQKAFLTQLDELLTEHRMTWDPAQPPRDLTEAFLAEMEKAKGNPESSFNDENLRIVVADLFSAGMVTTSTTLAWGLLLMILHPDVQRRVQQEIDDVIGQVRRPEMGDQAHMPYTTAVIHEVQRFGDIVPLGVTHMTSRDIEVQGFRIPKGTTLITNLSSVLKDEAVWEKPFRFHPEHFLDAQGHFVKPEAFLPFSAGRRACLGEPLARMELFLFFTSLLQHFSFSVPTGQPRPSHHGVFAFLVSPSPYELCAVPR
# Chain of Cytochrome P450 2C19 (Homo sapiens) (P33261 whole entry, looked up): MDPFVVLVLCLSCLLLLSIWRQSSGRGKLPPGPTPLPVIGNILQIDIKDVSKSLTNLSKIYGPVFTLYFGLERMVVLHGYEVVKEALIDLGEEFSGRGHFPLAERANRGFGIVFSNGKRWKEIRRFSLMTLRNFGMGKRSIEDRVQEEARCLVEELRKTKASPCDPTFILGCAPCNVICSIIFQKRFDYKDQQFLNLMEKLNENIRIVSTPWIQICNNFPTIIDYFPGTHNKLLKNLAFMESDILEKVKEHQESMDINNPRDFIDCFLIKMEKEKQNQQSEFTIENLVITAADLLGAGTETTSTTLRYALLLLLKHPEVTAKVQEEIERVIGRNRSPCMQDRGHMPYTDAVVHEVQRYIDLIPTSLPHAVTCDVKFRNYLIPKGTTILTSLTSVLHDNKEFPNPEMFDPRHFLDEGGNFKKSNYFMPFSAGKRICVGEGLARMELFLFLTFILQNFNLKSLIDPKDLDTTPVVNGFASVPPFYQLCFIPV
# Chain of Cytochrome P450 1A2 (Homo sapiens) (P05177 whole entry, looked up): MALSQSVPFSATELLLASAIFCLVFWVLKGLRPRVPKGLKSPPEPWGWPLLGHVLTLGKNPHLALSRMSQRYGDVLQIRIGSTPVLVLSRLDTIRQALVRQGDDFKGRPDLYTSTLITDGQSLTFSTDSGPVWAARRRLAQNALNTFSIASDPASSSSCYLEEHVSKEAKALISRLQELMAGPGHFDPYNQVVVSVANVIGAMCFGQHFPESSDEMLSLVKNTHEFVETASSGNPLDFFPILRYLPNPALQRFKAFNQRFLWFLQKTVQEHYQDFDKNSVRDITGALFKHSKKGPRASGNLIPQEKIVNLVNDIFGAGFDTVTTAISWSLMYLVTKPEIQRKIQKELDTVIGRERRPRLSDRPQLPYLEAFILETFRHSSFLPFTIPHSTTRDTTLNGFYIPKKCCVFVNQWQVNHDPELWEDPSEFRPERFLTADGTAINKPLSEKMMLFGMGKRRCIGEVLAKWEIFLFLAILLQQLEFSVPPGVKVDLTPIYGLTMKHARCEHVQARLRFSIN
# Chain of Nuclear receptor subfamily 1 group I member 2 (Homo sapiens) (O75469 whole entry, looked up): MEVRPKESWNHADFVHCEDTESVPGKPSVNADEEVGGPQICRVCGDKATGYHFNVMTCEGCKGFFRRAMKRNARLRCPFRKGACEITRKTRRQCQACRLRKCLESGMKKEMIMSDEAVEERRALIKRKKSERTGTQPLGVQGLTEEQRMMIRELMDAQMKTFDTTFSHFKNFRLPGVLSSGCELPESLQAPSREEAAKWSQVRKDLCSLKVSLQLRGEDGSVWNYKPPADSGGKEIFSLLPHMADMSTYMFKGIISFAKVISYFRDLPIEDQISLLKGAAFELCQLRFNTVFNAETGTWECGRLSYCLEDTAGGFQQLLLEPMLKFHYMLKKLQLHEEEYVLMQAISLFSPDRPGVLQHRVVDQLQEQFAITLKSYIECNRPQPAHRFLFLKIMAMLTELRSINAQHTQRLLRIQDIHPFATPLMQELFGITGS
# Chain of Cytochrome P450 3A4 (Homo sapiens) (P08684 whole entry, looked up): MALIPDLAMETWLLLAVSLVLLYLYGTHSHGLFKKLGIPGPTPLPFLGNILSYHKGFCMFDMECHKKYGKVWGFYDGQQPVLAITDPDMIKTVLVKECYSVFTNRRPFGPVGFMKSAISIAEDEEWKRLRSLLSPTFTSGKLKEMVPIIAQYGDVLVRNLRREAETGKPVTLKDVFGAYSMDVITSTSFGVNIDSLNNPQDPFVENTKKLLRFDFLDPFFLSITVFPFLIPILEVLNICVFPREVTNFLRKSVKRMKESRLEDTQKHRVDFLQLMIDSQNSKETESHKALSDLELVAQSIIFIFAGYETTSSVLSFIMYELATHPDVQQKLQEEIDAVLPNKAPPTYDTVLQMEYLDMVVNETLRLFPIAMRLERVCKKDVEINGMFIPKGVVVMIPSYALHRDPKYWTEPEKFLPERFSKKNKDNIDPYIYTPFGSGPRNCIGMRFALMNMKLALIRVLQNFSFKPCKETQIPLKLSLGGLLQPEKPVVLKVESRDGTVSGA
# Chain of Voltage-gated inwardly rectifying potassium channel KCNH2 (Homo sapiens) (Q12809 whole entry, looked up): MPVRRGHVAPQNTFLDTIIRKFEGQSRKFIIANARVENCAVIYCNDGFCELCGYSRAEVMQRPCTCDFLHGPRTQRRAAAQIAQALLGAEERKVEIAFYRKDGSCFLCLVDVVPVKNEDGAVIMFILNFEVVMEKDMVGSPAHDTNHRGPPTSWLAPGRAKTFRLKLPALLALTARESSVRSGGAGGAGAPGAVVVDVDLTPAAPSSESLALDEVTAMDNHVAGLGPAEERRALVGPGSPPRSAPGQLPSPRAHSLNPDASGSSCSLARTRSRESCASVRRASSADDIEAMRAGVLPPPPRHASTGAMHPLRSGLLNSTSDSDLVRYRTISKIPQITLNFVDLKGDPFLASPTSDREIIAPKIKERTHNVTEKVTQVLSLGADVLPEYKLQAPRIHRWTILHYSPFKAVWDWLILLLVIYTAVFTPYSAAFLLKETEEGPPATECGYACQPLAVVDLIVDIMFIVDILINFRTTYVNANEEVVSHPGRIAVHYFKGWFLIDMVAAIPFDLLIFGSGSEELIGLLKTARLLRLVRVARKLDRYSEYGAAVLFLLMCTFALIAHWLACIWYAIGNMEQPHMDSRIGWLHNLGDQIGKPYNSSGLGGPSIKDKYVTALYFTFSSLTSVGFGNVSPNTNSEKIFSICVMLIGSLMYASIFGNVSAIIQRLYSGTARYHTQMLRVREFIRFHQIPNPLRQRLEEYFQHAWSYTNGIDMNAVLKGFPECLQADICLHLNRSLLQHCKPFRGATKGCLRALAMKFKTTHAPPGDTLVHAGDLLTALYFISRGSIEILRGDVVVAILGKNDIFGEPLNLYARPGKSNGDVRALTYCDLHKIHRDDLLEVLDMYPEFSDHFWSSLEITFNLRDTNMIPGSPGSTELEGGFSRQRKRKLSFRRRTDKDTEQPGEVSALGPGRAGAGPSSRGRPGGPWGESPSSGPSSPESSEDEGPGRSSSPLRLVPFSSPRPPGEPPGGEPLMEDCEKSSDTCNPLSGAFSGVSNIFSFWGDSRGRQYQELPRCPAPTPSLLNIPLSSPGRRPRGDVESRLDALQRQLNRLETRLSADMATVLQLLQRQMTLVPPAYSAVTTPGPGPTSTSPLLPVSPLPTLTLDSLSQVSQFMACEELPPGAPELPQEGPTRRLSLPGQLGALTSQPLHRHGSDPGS
# Chain of Nuclear receptor subfamily 1 group I member 2 (Rattus norvegicus) (Q9R1A7 whole entry, looked up): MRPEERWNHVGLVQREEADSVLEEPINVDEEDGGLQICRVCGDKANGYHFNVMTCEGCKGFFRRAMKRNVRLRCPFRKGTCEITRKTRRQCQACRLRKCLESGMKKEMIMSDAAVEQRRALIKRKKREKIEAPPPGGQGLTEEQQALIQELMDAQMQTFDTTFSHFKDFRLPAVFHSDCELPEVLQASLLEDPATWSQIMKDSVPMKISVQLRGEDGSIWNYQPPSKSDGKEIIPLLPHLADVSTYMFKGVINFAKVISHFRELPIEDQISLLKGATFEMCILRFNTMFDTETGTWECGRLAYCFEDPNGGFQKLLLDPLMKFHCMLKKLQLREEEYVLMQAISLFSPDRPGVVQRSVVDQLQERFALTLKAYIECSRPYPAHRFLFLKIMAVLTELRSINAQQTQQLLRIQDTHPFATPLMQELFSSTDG
# Chain of Cytochrome P450 2C9 (Homo sapiens) (P11712 whole entry, looked up): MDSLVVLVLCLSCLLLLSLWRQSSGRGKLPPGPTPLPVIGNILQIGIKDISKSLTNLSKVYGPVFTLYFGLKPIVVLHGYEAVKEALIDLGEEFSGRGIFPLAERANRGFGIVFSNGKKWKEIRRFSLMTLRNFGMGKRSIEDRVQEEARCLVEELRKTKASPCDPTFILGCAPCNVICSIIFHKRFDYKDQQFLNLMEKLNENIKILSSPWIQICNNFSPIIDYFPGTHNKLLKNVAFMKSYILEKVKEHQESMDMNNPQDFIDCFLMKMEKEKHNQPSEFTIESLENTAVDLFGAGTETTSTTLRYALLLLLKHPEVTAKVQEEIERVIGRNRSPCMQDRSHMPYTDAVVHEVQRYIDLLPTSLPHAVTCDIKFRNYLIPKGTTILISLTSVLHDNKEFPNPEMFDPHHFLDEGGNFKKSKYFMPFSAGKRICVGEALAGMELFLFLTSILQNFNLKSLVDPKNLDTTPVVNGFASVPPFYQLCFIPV
SMILES,Potency [1],outcome [2],Potency [3],outcome [4],Potency [5],max activation [6] [%],Potency [7],Potency [8],Potency [9],Potency [10],Potency [11],Potency [12],Potency [13],Potency [14],Potency [15]
COc1cc(C)nc(-n2nc(C)cc2OC)n1,inactive,inactive,inactive,inactive,inactive,0.673,inactive,–,–,–,–,–,–,–,–
NCCCC(N)(C(=O)O)C(F)F (configuration not stated),inactive,inactive,inactive,inactive,inactive,–,inactive,–,–,–,–,–,–,–,–
C[N+]1(C)[C@@H]2CC(OC(=O)[C@H](CO)c3ccccc3)C[C@H]1[C@@H]1O[C@@H]12 (some centres not stated),inactive,inactive,inactive,–,inactive,-0.815,inactive,inactive,inactive,inactive,inactive,inactive,–,–,–
COc1cc(C(=O)OC(COCCC(C)C)CN2CCOCC2)cc(OC)c1OC (configuration not stated),inactive,inactive,inactive,inactive,inactive,–,inactive,–,–,3.47 µM (active),inactive,–,3.09 µM (active),–,–
CCCC[N+](C)(CCCC)CCCC,inactive,inactive,inactive,inactive,inactive,–,inactive,–,–,inactive,inactive,–,inactive,2.77 µM (active),–
COC(=O)Nc1ccc(Cl)c(Cl)c1,inactive,inactive,inactive,–,inactive,–,inactive,60.8 µM (active),–,17.7 µM (active),5.61 µM (active),inactive,70.6 µM (active),inactive,–
CN(C)CCCCCCN(C)C,inactive,inactive,inactive,inactive,inactive,–,inactive,–,–,–,–,–,–,–,–
O=C(c1ccccc1)C1(O)CCCCC1,inactive,inactive,inactive,–,inactive,–,inactive,inactive,–,11.2 µM (active),–,inactive,35.6 µM (active),inactive,–
CC(C)(N)C#N,inactive,inactive,inactive,–,inactive,–,inactive,inactive,–,inactive,inactive,inactive,inactive,inactive,–
CNC(=O)Nc1ccc(Cl)c(Cl)c1,inactive,inactive,inactive,–,inactive,–,inactive,34.4 µM (active),–,28.3 µM (active),5.03 µM (active),–,–,inactive,–
C1CCC2=NCCCN2CC1,inactive,inactive,inactive,inactive,inactive,–,inactive,–,–,–,–,–,–,–,–
CCOCC(C)O (configuration not stated),inactive,inactive,inactive,inactive,inactive,–,inactive,–,–,inactive,–,–,inactive,–,–
O=C1CCCCCCCCCCCCCCO1,inactive,inactive,inactive,–,inactive,–,–,inactive,–,inactive,–,–,–,inactive,–
O=C1NC(=O)C2CC=CCC12 (configuration not stated),inactive,inactive,inactive,inactive,inactive,–,inactive,–,–,–,–,–,–,–,–
CC(C)(C)C(=O)c1ccccc1,inactive,inactive,inactive,–,inactive,–,inactive,inactive,–,inactive,–,inactive,inactive,inactive,–
CCN(Cc1ccccc1)c1ccccc1,inactive,inactive,inactive,inactive,inactive,–,inactive,–,–,1.76 µM (active),35.1 µM (active),inactive,35.1 µM (active),–,–
COc1cccc(OC)c1C(=O)N[C@@H]1C(=O)N2[C@@H]1SC(C)(C)[C@@H]2C(=O)O,inactive,inactive,inactive,–,inactive,-1.79,inactive,inactive,inactive,inactive,inactive,–,inactive,inactive,inactive
CC(C)NNC(=O)c1ccncc1,inactive,inactive,inactive,–,inactive,-0.682,inactive,inactive,inactive,–,inactive,inactive,–,–,–
Cc1c(N)c(=O)n(-c2ccccc2)n1C,inactive,inactive,inactive,inactive,inactive,–,inactive,–,–,–,–,–,–,–,–
FB(F)F,inactive,inactive,inactive,inactive,–,–,inactive,inactive,–,–,inactive,–,inactive,inactive,–
Cc1cccc(C)c1NC(=O)CC12CCCN1CCC2,inactive,inactive,inactive,–,inactive,6.3,–,inactive,inactive,inactive,inactive,inactive,inactive,–,inactive
CC1=NN(c2cccc(S(=O)(=O)O)c2)C(=O)C1,inactive,inactive,inactive,–,inactive,–,inactive,inactive,–,inactive,44.8 µM (active),–,inactive,inactive,–
C=C(C)C(=O)OCC(O)CO (configuration not stated),inactive,inactive,inactive,–,inactive,–,inactive,inactive,–,inactive,inactive,inactive,inactive,inactive,–
COCCOC[C@H](CC1(C(=O)NC2CCC(C(=O)O)CC2)CCCC1)C(=O)Oc1ccc2c(c1)CCC2 (some centres not stated),inactive,inactive,54.5 µM (active),inactive,–,–,inactive,inactive,–,inactive,inactive,–,inactive,–,–
